PubChem BioAssay (Tox21)
Inconclusive results are not listed. Unmarked numbers belong to inactive results. Activity calls are given as the source filed them. Calls follow the shape of the full dose curve.

These compounds were tested against Acetylcholinesterase (Homo sapiens) (UniProt P22303) (assay: Acetylcholinesterase (AChE) small molecule antagonists: colormetric cell-based qHTS assay (AID 1347395; also: nearly all actives have a fitted effect of over 30% in size)). Details: SH-SY5Y cells AChE activity, colorimetric (Ellman); series mostly up to 115 µM; activity, negative = inhibition: at the top concentration.
Summary of the method: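 Quantitative HTS in attached SH-SY5Y cells: 30 min compound exposure, then 90 min with acetylthiocholine and DTNB at 37 C; colour from thiocholine reports AChE activity.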
% is scaled to controls: 0 for no effect and ±100 for the full control effect.

Acetylcholinesterase (Homo sapiens), sequence (P22303 whole entry, looked up): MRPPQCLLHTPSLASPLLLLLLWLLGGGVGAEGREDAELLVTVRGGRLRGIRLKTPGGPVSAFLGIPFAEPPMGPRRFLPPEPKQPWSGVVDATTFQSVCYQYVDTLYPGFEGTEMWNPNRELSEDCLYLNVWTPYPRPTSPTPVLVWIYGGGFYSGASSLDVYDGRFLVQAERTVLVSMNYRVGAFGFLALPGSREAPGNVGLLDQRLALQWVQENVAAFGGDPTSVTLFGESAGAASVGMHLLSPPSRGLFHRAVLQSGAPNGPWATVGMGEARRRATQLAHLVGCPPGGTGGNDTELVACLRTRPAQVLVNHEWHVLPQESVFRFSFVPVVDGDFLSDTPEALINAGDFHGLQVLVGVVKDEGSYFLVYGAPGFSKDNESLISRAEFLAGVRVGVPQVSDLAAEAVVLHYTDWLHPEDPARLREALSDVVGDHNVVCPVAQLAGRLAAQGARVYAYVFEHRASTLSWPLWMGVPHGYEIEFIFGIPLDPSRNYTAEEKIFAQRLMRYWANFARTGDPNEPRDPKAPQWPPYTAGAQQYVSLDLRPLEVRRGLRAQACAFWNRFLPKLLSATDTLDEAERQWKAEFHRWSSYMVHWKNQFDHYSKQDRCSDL

Structure (SMILES) | activity, negative = inhibition | Potency | outcome
CC(C)Oc1ccccc1O | 5.08% | – | –
CCN(CC)S(=O)(=O)c1ccc(C(=O)O)cc1 | -1.83% [at 52.9 µM] | – | –
COC(=O)C1CCC(C(=O)OC)CC1 (stereo not given) | – | inactive | –
CN1Cc2cc(C(=O)N3CCC(C4CCNCC4)CC3)ccc2N[C@@H](CC(=O)O)C1=O | -5.18% [at 52.9 µM] | – | –
COc1ccccc1OCC1CNC(=O)O1 (stereo not given) | -1.14% [at 52.9 µM] | – | –
CCCCCCCCCC(=O)OC | – | inactive | –
CC1C(C)(C)C2=C(C(=O)CCC2)C1(C)C (stereo not given) | 4.2% | – | –
CCC(C)(O)CCC=C(C)C (stereo not given) | 0.456% | – | –
CC1=C(C/C=C(\C)CCC[C@H](C)CCC[C@H](C)CCCC(C)C)C(=O)c2ccccc2C1=O | -2.51% [at 52.9 µM] | – | –
O=C(O)c1cc(O)c(O)c(O)c1 | – | inactive | –
Nc1ccc(C(=O)Nc2ccccc2N)cc1 | -17% [at 52.9 µM] | – | –
SCCc1cnccn1 | -0.327% | – | –
COc1ccc(S(=O)(=O)Nc2nnc(CC(C)C)s2)cc1 | 3.79% [at 52.9 µM] | – | –
Oc1ccccc1C=NCc1ccccc1 | -0.969% [at 52.9 µM] | – | –
O=C(COCCOCCOCC(=O)Nc1c(I)cc(I)c(C(=O)O)c1I)Nc1c(I)cc(I)c(C(=O)O)c1I | 0.294% [at 52.9 µM] | – | –
CC[C@H](C)COC(=O)/C=C/c1ccc(N=Cc2ccc(OC)cc2)cc1 | -0.388% | – | –
O=c1n(CCO)c(=O)n(CCO)c(=O)n1CCO | – | inactive | –
Cc1ccc2c(c1)C(=O)c1ccccc1C2=O | -6.5% | – | –
Cc1oc(-c2ccccc2)nc1CCOc1ccc(C[C@H](Nc2ccccc2C(=O)c2ccccc2)C(=O)O)cc1 | 1.56% | – | –
CNC(=O)c1c(I)c(NC(=O)CCCCC(=O)Nc2c(I)c(C(=O)O)c(I)c(C(=O)NC)c2I)c(I)c(C(=O)O)c1I | 4.84% [at 52.9 µM] | – | –

Structure (SMILES) | activity, negative = inhibition | Potency | outcome
O=C(O)C(Cc1cc(I)c(O)c(I)c1)c1ccccc1 (stereo not given) | -9.25% [at 52.9 µM] | – | –
C=C1C2CCC(C2)C1(C)C (stereo not given) | – | inactive | –
CC(C)(C)c1cc(/C=C2\SC(=N)NC2=O)cc(C(C)(C)C)c1O | – | – | inactive
CC(C)(C)C(=O)OCOC(=O)[C@@H]1N2C(=O)[C@@H](NC(=O)[C@H](N)c3ccccc3)[C@H]2SC1(C)C | -0.0881% [at 52.9 µM] | – | –
COc1ccc([N+](=O)[O-])cc1N | – | inactive | –
COc1cc(NS(=O)(=O)c2ccc(N)cc2)ncn1 | 2.39% [at 52.9 µM] | – | –
Cc1c(-c2cccnc2)c2ccccc2n1CCCCC(=O)O | -2.43% | – | –
NC(=O)COCCN1CCN(C(c2ccccc2)c2ccc(Cl)cc2)CC1 (stereo not given) | 0.948% [at 52.9 µM] | – | –
CC[C@H](C)[C@@H](C(=O)O)n1sc2ccccc2c1=O | -0.414% | – | –
CCCCCCCC(=O)OCC | -0.832% | – | –
O=C1[C@@H]2[C@H]3CC[C@H](C3)[C@@H]2C(=O)N1CCCCN1CCN(c2ncccn2)CC1 | -4.94% [at 52.9 µM] | – | –
O=C1NC(=O)[C@@]2(CCOc3ccc(F)cc32)N1 | 2.3% [at 52.9 µM] | – | –
CCCCCCCCCCCCOCCO | – | inactive | –
CC1(C)[C@@H](O[C@H]2O[C@H](C(=O)O)[C@@H](O)[C@H](O)[C@H]2O[C@@H]2O[C@H](C(=O)O)[C@@H](O)[C@H](O)[C@H]2O)CC[C@]2(C)[C@H]3C(=O)C=C4[C@@H]5C[C@@](C)(C(=O)O)CC[C@]5(C)CC[C@@]4(C)[C@]3(C)CC[C@@H]12 | – | inactive | –
O=C1c2c(O)cccc2Cc2cccc(O)c21 | – | inactive | –
CC12CCC(CC1)C(C)(C)O2 | – | inactive | –
O=c1cc[nH]c(=S)[nH]1 | – | inactive | –
Cc1ncc(COP(=O)(O)O)c(C=O)c1O | 2.85% [at 52.9 µM] | – | –
Cc1cc(O)c(C(C)(C)C)cc1Sc1cc(C(C)(C)C)c(O)cc1C | 5.75% | – | –
NC(=O)c1cn(Cc2c(F)cccc2F)nn1 | -2.29% [at 52.9 µM] | – | –
